Only some compounds are listed: those with a hit (about 5.7% of all), similar ones and a draw of the others.
DAX1 inh-1: DAX1 (NR0B1) inhibition, primary screen. HEK293T StAR-luciferase reporter, SF-1/DAX-1 repression relief. inhibition, % at 6.8 µM. 370,000 compounds, 1.1% hits;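 active = inhibition above the mean over all tested compounds plus 3 SD, cut at about 3.6% in these data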;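 also: 0% = DAX-1 cells with DMSO and 100% = cells lacking DAX-1 with DMSO; higher inhibition means more luminescence from relief of DAX-1 repression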
AHR act: activates the human aryl hydrocarbon receptor | P35869 | AHR-responsive luciferase reporter cells, luminescence | activation, % at 5 µM | 320,000 compounds, 2.5% hits | AID 2796; in the data active = activation above about 47%;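 also: 0% = vehicle wells and 100% = reference agonist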
ssDAF-12 act: activates DAF-12 receptor from parasite S. stercoralis; AID 652126; activation, % at 6.8 µM; HEK293 ssDAF-12/GRIP1 lit1-tk-luc reporter, luminescence; % of 3 µM dafachronic acid response; 370,000 compounds, 1% hits;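 active = activation above the mean over all tested compounds plus 3 SD, cut at about 0.9% in these data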;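 also: 0% = DMSO-only wells and 100% = 3 µM delta7-dafachronic acid wells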
hgDAF12 agonist: agonists of H. glycines DAF-12 nuclear receptor; 370,000 compounds, 1.8% hits; HEK293 GAL4-hgDAF12 UAS-luciferase reporter, agonist luminescence; normalized to butyrate control; activation, % at 6.8 µM; AID 687014;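 active = activation above a cutoff set at the mean of all screened compounds plus 3 SD, cut at about 10% in these data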;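 also: 0% = DMSO wells and 100% = sodium butyrate wells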
hcDAF12 agonist: activates DAF-12 receptor from parasite H. contortus; HEK293 hcDAF-12 lit1-tk-luc reporter, luminescence; 0% DMSO, 100% Δ7-dafachronic acid; activation, % at 6.8 µM; 370,000 compounds, 1.4% hits;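 active = activation above the mean of all tested compounds plus 3 SD, cut at about 5.5% in these data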;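 also: 100% = response to 3 µM Δ7-dafachronic acid high control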
DAX1 inh-2: inhibits human nuclear receptor DAX1. AID 504766. inhibition, % at 6.75 µM. 340,000 compounds, 0.99% hits. P51843. HEK293 Gal4-DAX1 luciferase reporter, luminescence;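 active = inhibition above the mean over all tested compounds plus 3 SD, cut at about 4.2% in these data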;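 also: 0% = DAX1-transfected cells with DMSO and 100% = empty-vector control cells with DMSO; inhibition shows as a rise in luminescence from relieved DAX1 repression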
DAX1 inh confirm: NR0B1 (human) inhibition, confirmation; shares compounds with DAX1 inh-1; HEK293T StAR-promoter luciferase reporter, SF-1/DAX-1 repression; inhibition, % at 6.8 µM; 2,400 compounds, 87% hits; AID 652134;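 active = inhibition above the average of every tested compound plus 3 SD, cut at about 3.8% in these data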;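 also: 0% = DAX-1 cells with DMSO and 100% = no DAX-1 control cells with DMSO; active compounds raise luminescence by relieving repression of the StAR reporter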
Target sequence (P51843 whole entry, looked up): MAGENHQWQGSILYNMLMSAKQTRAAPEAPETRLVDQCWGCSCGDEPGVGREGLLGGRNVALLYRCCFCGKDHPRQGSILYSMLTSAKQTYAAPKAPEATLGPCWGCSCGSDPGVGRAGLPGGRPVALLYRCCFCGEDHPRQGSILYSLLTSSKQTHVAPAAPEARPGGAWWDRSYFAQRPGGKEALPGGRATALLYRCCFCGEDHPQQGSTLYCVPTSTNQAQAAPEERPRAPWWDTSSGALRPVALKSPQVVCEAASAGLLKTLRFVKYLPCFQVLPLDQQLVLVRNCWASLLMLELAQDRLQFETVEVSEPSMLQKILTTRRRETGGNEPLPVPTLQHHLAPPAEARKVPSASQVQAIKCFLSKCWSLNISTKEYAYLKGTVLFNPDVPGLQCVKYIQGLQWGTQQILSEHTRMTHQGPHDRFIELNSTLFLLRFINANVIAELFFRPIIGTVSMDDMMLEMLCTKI
SF1 AF2mut Luc: nonselective inhibitor or artifact in SF-1 mutant DAX1 counter-screen; shares compounds with DAX1 inh-1; HEK293 StAR-luciferase, SF-1 AF2 mutant, luminescence; inhibition, % at 6.8 µM; 2,400 compounds, 78% hits;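 active = inhibition above the mean of all tested compounds plus 3 SD, cut at about 3% in these data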;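 also: 0% = DAX-1 transfected cells with DMSO and 100% = cells without DAX-1 with DMSO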
Numbers without * were called inactive; nt = no result shown.

SMILES	DAX1 inh-1	AHR act	ssDAF-12 act	hgDAF12 agonist	hcDAF12 agonist	DAX1 inh-2	DAX1 inh confirm	SF1 AF2mut Luc
O=C(NCCc1ccc(F)cc1)NC12CC3CC(CC(C3)C1)C2	8.3*	15	0	9	5	1	10*	7.6*
Cc1occc1C(=O)NNC(=O)C1CCCCC1	0	1	-1	0	0	0	nt	nt
COc1cc(NC2c3ccccc3C(=O)N2c2ccc(C)cn2)cc(OC)c1OC (stereo unspecified)	6.1*	13	0	8	2	4	3	3.1*
Cc1c(Br)c([N+](=O)[O-])nn1CC(=O)NC1CCCCCC1	0	5	-2	0	-2	0	nt	nt
COc1ccc(N2CCN(C(=O)c3cc4c(s3)CCCCC4)CC2)cc1	4.5*	7	-1	2	0	1	3	2
COc1cc2c(c(OC)c1OC)-c1ccc(OC)c(=O)cc1[C@@H](NC(C)=O)CC2	6.5*	3	-1	-6	1	1	23*	-4
O=C(CSCc1c(F)cccc1F)Nc1ccccc1	1	2	-1	8	3	0	nt	nt
Cc1ccc(/C=c2/sc3n(c2=O)CCCN=3)o1	1	-15	-1	6	0	3	nt	nt
CCCCn1c(N)c(N(C)C(=O)c2ccc(OCC3CCCO3)cc2)c(=O)[nH]c1=O (stereo unspecified)	0	0	-1	-2	-1	0	nt	nt
Cc1nc2ccc(NC(=O)c3cccs3)cc2s1	7.4*	2	0	8	3	0	9.3*	4.7*
COc1cccc(OCc2cc(C(=O)N(C)Cc3nccn3C)no2)c1	5.4*	10	0	8	0	1	6.8*	4.6*
Fc1ccc(-c2ccc3c(c2)C2CC3CCN2)cc1 (stereo unspecified)	1	nt	-1	1	-1	-1	nt	nt
Cc1cccc(NS(=O)(=O)c2cccc(C(=O)NCC3(N4CCCCC4)CCCCC3)c2)c1	5.0*	2	-1	1	2	1	3	1
Cc1ccc(C(=O)N2c3ccccc3CC2C)o1 (stereo unspecified)	5.4*	4	0	13*	3	1	7.5*	6.5*
COC(=O)c1ccc(C)cc1	0	1	-2	4	0	1	nt	nt
CCCCNc1ccc2c(c1)OC[C@H](C)NS2(=O)=O	1	nt	-1	1	1	nt	nt	nt
COC(=O)c1ccc(NC(=O)C(=O)c2cccn2C)cc1	6.9*	10	0	18*	5	-3	15*	7.3*
c1ccc(C2=NNC(=NC3CC3)SC2)cc1	6.8*	6	1	12*	5	-2	5.3*	2
Cc1ccc(C(=O)O)cc1NCc1ccncc1	0	-1	-1	-2	0	1	nt	nt
Cc1ccccc1NC(=O)CCS(=O)(=O)c1ccccc1	0	nt	-1	1	2	nt	nt	nt
S=C(SCc1cc(Cl)cc2c1OCOC2)N1CCSCC1	0	nt	0	4	3	nt	nt	nt
CCN1CCN(Cc2ccc(NC(=O)Nc3ccccc3Cl)cc2)CC1	5.4*	-3	0	11*	3	4.6*	11*	8.6*
Cn1cnc2c(N/N=C/c3cccs3)ncnc21	0	10	0	8	2	nt	nt	nt
Cc1cnc(NC(=O)c2ccc(OCC3CCCO3)cc2)s1 (stereo unspecified)	2	12	0	9	5	-3	nt	nt
Cc1ccccc1OCC(=O)Nc1cccc(C(=O)O)c1	5.0*	nt	-1	11*	3	-9	7.9*	4.3*
SMILES	DAX1 inh-1	AHR act	ssDAF-12 act	hgDAF12 agonist	hcDAF12 agonist	DAX1 inh-2	DAX1 inh confirm	SF1 AF2mut Luc
CC(NC(=O)c1ccccc1Cl)C(=O)Nc1ccc2c(c1)OCO2 (stereo unspecified)	-1	nt	-1	2	0	1	nt	nt
COc1ccc(C=C2CCc3ccccc3C2=O)cc1	6.6*	nt	0	2	3	nt	7.2*	-6
Cc1cc(C)cc(NC(=O)C(=O)NCCCN2CCCC2=O)c1	7.1*	3	0	6	5.8*	2	5.1*	5.3*
CCN(N=O)c1ccc(C=C2C=Cc3ccccc32)cc1	6.6*	nt	0	19*	5.8*	3	9.3*	5.7*
CCc1ccc(NC(=O)Nc2ccon2)cc1	4.6*	11	0	5	3	3	5.6*	5.4*
Cc1ccc2nc(-c3cccc(Br)c3)c(CC3CCCCC3)n2c1	6.4*	nt	0	13*	5	nt	5.1*	5.6*
Cc1noc(C)c1C(=O)Nc1nc2ccc(Cl)cc2s1	5.5*	12	0	3	-1	1	2	3
C/C=C/c1ccc2c(c1)O[C@@H](CN(C)C(=O)c1ccc(F)cc1)[C@@H](C)CN([C@H](C)CO)S2(=O)=O	4.8*	nt	-1	-2	-2	1	-1	4.4*
Cc1nc(Nc2ccccc2)sc1C(=O)c1ccc(F)cc1	0	7	-1	1	-1	1	nt	nt
C/C(=N\NC(=O)c1ccco1)c1ccc(NC(=O)c2cccs2)cc1	4.7*	8	0	11*	2	1	-1	-1
O=C(COC(=O)c1ccccc1-n1cnnn1)c1ccc(F)cc1	7.7*	2	0	7	4	3	7.5*	5.6*
CC(=O)Nc1ccc(NC(=O)C2CCCN2C(=O)Nc2ccccc2[N+](=O)[O-])cc1 (stereo unspecified)	0	-1	-1	-2	-2	0	nt	nt
O=C(Nc1nc(-c2ccc3c(c2)OCCO3)cs1)C1CCCC1	4.7*	34	-1	8	5	5.8*	12*	3.9*
COc1ccc(C(=O)C[n+]2cn(C(F)F)c3ccccc32)c(F)c1	7.3*	17	0	9	3	1	2	3.9*
COc1ccc(-c2oc3cc(O)c(OC)c(O)c3c(=O)c2OC)cc1O	7.9*	nt	1	-3	2	-1	16*	-9
CCOC(=O)c1csc(NC(=O)c2cccs2)n1	8.7*	1	0	10	4	1	10*	6.7*
CCOC(=O)Cc1cc(=O)n2[nH]c(C(C)(C)C)cc2n1	0	3	-1	-3	-1	-1	nt	nt
Nc1nc(COc2ccccc2)cs1	1	4	0	5	1	1	nt	nt
COc1ccc(-n2c(=O)c(NC(=O)c3ccccc3)c3n(c2=S)CCCCC3)cc1	4.9*	0	-1	0	-2	1	0	0
